From PubChem BioAssay AID1851 (National Center for Advancing Translational Sciences (NCATS), 2009)
About 4,000 (25%) of roughly 16,000 compounds were called active. Another 26% or so got no clear call; they are omitted. The list is a sample of the results. Unmarked numbers belong to inactive results. Calls come from the whole dose curve; as a rule, active = well fitted curve in the direction sought with a large enough effect; inconclusive = small, poorly fitted or top-dose-only effect, or effect the other way; inactive = no such curve, though single readings can be large or run the other way.

What follows are compounds tested against Cytochrome P450 2C9 (Homo sapiens) (UniProt P11712) (assay: Cytochrome panel assay with activity outcomes). Conditions: recombinant CYP, pro-luciferin dealkylation, luminescence, p450-cyp2c9; series mostly up to 57.1 µM; activity, negative = inhibition: at the top concentration.
Chain of Cytochrome P450 2C9 (Homo sapiens) (P11712 whole entry, looked up): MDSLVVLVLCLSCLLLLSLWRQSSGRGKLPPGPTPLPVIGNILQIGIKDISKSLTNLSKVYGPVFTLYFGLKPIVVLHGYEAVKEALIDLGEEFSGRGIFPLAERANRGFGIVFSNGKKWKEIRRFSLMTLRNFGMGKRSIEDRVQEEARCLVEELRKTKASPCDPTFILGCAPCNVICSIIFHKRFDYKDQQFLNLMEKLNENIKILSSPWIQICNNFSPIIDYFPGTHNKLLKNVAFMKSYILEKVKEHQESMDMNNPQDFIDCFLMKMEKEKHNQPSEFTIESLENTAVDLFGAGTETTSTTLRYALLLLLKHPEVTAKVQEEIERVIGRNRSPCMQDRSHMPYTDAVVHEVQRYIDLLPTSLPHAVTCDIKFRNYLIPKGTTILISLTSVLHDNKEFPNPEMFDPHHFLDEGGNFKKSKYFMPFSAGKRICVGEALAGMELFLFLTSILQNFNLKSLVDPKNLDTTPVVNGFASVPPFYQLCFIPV
% is set by controls: 0 for no effect and ±100 for the full control effect.

| Compound | activity, negative = inhibition | AC50 |
| --- | --- | --- |
| CCOC(=O)N/N=C1/C[C@@H](O)[C@@H](O)[C@@H]2[C@@H]3C(=O)N(C(C)(C)C)C(=O)[C@H]3CC[C@@H]12 | 6.14% [at 11.4 µM] |  |
| COC(=O)c1sccc1-c1ccc(C(=O)Nc2cccc(Cl)c2)o1 |  | 10 µM (active) |
| Cn1c(=O)c(-c2ccc(Cl)cc2)nc2cnc(Oc3ccccc3)nc21 | -2.59% |  |
| COc1ccc(Cl)cc1C(=O)Nn1cnc2ccccc2c1=O | 7.58% |  |
| COc1ccccc1CCn1c(=O)c(-c2cccc(Cl)c2)nc2cncnc21 |  | 1 µM (active) |
| N#Cc1ccc(C(c2nnnn2Cc2ccccc2)N2CCCC2)cc1 (configuration not stated) | -67% |  |
| O=C(Nc1cccc(F)c1)N1CCCC2(CCN(C(=O)c3cnccn3)CC2)C1 | -11.9% |  |
| COCCNc1ncnc2ccc(-c3ccccc3C(F)(F)F)cc12 | 11% [at 2.29 µM] |  |
| Cc1cc(C)n(CCCNCC(O)c2ccccc2)n1 (configuration not stated) | -11.4% |  |
| CN(C)c1ncc2ncc(=O)n(C)c2n1 | -11.8% |  |
| Nc1nc2c(nc(Br)n2[C@@H]2O[C@H]3COP(=O)(O)O[C@H]3[C@@H]2O)c(=O)[nH]1 | -3.31% |  |
| COc1ccc(-n2c(=O)c(-c3ccc(F)cc3)nc3cnc(OC)nc32)cc1 | 11.2% |  |
| CCN1C(=O)[C@H]2[C@H]3[C@H](O)[C@H](O)C/C(=N/OCC(C)C)[C@@H]3CC[C@@H]2C1=O | 28.3% [at 11.4 µM] |  |
| CC(NC(=O)c1ccc(Cn2cc([N+](=O)[O-])cn2)o1)c1ccccc1 (configuration not stated) |  | 6.31 µM (active) |
| O=C(CN1CCN(c2ccc(Cl)cc2)CC1)Nc1ccc(F)c(F)c1 |  | 3.55 µM (active) |
| S=C(Nc1ccccc1)Nc1ccccc1C#Cc1ccccc1 |  | 3.98 µM (active) |
| O=C(OCc1nc2ccccc2s1)c1ccc(Br)s1 |  | 4.47 µM (active) |
| CC(/C=C/c1ccccc1)=N/NC(=O)CNC(=O)c1ccc2c(c1)OCO2 | -26% |  |
| CN1CCN(c2ncc3nc(-c4cccc(C#N)c4)c(=O)n(CCC#N)c3n2)CC1 |  | inactive |

| Compound | activity, negative = inhibition | AC50 |
| --- | --- | --- |
| NC(=O)NC(=O)Nc1ccccc1Cl | -29.3% |  |
| COc1ccc2[nH]cc(CCNc3ncnc4ccc(-c5cccnc5)cc34)c2c1 |  | 1 µM (active) |
| COc1ccc(-n2cccc2C=O)cc1OC | -8.44% |  |
| c1ccc([C@H](CCN2CCCC2)c2ccccn2)cc1 | 10.4% [at 11.4 µM] |  |
| COc1cc(/C=N/NC(=O)c2cccs2)ccc1OCc1ccccc1 |  | 2.24 µM (active) |
| C=CC[C@@H]1C=C[C@H](ON=C(C)C)[C@H](CO)O1 | 12% [at 11.4 µM] |  |
| COC(=O)N1CCC2(CC1)CN(C(c1ccccc1)c1ccccc1)C2 |  | 10 µM (active) |
| Cc1ccc(-n2ncc(N(C)C)c(Cl)c2=O)cc1 | -24.9% |  |
| Cc1ccc(CCN2CC(C(=O)NC3CCCC3)CC2=O)cc1 (configuration not stated) | -15.5% |  |
| Cc1cnc(CNc2ncnc3ccc(-c4ccccc4C)cc23)cn1 | 0.0371% [at 2.29 µM] |  |
| Cn1cc(-c2nc3cnc(Oc4ccccc4)nc3n(Cc3cccs3)c2=O)c2ccccc21 | 7.76% |  |
| O=c1cnc2cnc(Oc3ccccc3)nc2n1Cc1ccc(F)cc1 |  | 15.8 µM (active) |
| COC(=O)CC[C@@H](C)[C@H]1CC[C@H]2[C@H]3CC[C@H]4C[C@@H]5CC[C@@]4(C)C3(O5)[C@@H](Br)[C@@H](Br)[C@@]12C |  | 2.51 µM (active) |
| Cn1c(CNC(=O)Nc2ccccc2)nnc1SCc1ccccc1 |  | 8.91 µM (active) |
| O=S(=O)(c1cccc(-c2nnc(-c3ccc(Br)cc3)o2)c1)N1CCCCCC1 |  | 5.01 µM (active) |
| N#Cc1nc(-c2ccc(OCc3ccccc3)cc2)oc1NCCN1CCOCC1 |  | 7.94 µM (active) |
| COc1cc(CNCc2cccs2)ccc1OCC(=O)NC(C)(C)C | -12.4% |  |
| Cc1ccc(S(=O)(=O)N2CCN(C(=O)c3ccccc3)C2C(C)C)cc1 (configuration not stated) |  | 25.1 µM (active) |
| CC(C)Oc1ccc(CSC(=N)N)cc1 | 11.2% |  |

| Compound | activity, negative = inhibition | AC50 |
| --- | --- | --- |
| COC1(OC)N=C(NC(=O)Nc2ccccc2)C2(C#N)C(c3ccccc3)C12C#N (configuration not stated) |  | 12.6 µM (active) |
| CC1=CC(=C2C(=O)c3ccccc3C2=O)C=C(C)N1Cc1ccco1 |  | 2.24 µM (active) |
| CC1CCN(CC[C@H]2CCCN2S(=O)(=O)c2cccc(O)c2)CC1 | -3.33% |  |
| CN1CCc2c(c3c(n2C)CCN(C)[C@H]3c2ccccc2F)[C@@H]1c1ccccc1F | 13.7% |  |
| COc1ccccc1-n1c(SCC(=O)Nc2ccccc2F)nc2[nH]ncc2c1=O |  | 15.8 µM (active) |
| COc1cccc(NC(=O)c2cc(-c3cccnc3)nc3c(Cl)cccc23)c1 |  | 0.794 µM (active) |
| CCOc1ccc(C2=Nn3c(nnc3-c3ccco3)SC2)cc1 |  | 2.24 µM (active) |
| CCCNC(=O)OC[C@@H]1O[C@H](CCON=C(C)C)C=C[C@@H]1Oc1ccc(OC)cc1 | 2.96% [at 11.4 µM] |  |
| N[C@@H](CS(=O)O)C(=O)O | -5.61% |  |
| CCCCOc1cc(C(=O)NCCN(CC)CC)c2ccccc2n1 | 10.5% [at 25.6 µM] |  |
| COc1ccccc1CN1CCCC2(CCN(S(C)(=O)=O)CC2)C1 | 6.51% |  |
| O=C(Nc1cccc(F)c1)N1CCC2(CCNCC2)CC1 |  | inactive |
| COc1cc(C2SCCCCCCCCCCSC(c3ccc(O)c(OC)c3)SCCCCCCCCCCS2)ccc1O (configuration not stated) | 10.3% [at 11.4 µM] |  |
| O=C(CN1CCN(S(=O)(=O)c2ccc(F)cc2)CC1)Nc1ccc(Cl)c(C(F)(F)F)c1 | -23.9% |  |
| COC(=O)c1c(-c2ccc3ccccc3c2)csc1NC(=O)Cc1ccc(OC)c(OC)c1 |  | 0.447 µM (active) |
| COc1ccccc1-c1ccc2ncnc(NCCNC(C)=O)c2c1 | -2.65% [at 2.29 µM] |  |
| C[C@@H]1NCC[C@H](CC(=O)O)[C@H]1CC(=O)O | -13.5% [at 11.4 µM] |  |
| CCN1CCCC1CNC(=O)CSCc1nc(-c2ccccc2C)oc1C (configuration not stated) | -23.8% |  |
| O=[N+]([O-])/C=C/c1cn(Cc2ccccc2)c2ccccc12 |  | 11.2 µM (active) |
